Hits are enriched below; roughly 1.5% of the tested compounds scored in any of these assays.
Epigenetic reg: regulators of epigenetic silencing causing reporter derepression in mouse cells. AID 1865. hit rate 0.2% among 280,000. murine LDR cells, GFP reporter derepression, 30 h. Potency, µM (top dose mostly 53.9 µM), for inactives: at the top dose GFP activation, most hits filed as activators; further: % of control where 0% means no effect; nearly all actives have a fitted effect of over 60% in size
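Murine LDR cells carrying a silenced, genomically integrated CMV-driven GFP reporter were exposed to compound for 30 hours at 37 C. After PBS washes, GFP-positive cells (20–120 um objects) were counted by laser-scanning microplate cytometry.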
HTT cytoprotect: Huntington cell model cytoprotection by ATP luminescence; PC12 HTT-Q103 induced, cytoprotection, ATP luminescence, 40 h; Potency, µM (highest dose often 56.4 µM), for the others: cytoprotection (ATP increase), usual class: activators; hit rate 0.14% among 230,000; AID 1471; further: % of control where 0% means no effect; nearly all actives have a fitted effect of over 45% in size
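Compounds added alongside 100 nM tebufenozide, which induces toxic Q103 huntingtin exon 1-GFP in stable PC12 cells; surviving cells quantified by luminescent ATP measurement. Medium: phenol red-free DMEM, 5% equine and 5% calf serum.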
Lamin A splicing: modulators of lamin A splicing. HeLa LMNA splicing GFP/RFP minigene ratio, 48 h. Potency, µM (highest dose often 46.1 µM), without a hit: top-dose ratio change, negative = inhibition, most hits filed as inhibitors. hit rate 0.01% among 200,000. AID 1487; active means well fitted inhibition curve with a large enough effect in the signal ratio, with a control signal flat, not every such curve was filed as active; inconclusive means small, poorly fitted or top-dose-only effect, or effect the other way, or a change in a side signal; the % refers to the signal ratio; further: on the % scale 0 is the no-effect control and ±100 the full control effect
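S3 HeLa cells stably expressing lamin A-EGFP splicing minigene plus DsRed2, 600 cells/well, 48 h compound exposure at 37C. Laser-scanning cytometry; analysed as GFP (500-530 nm)/RFP (575-640 nm) total intensity ratio; 0.5% DMSO vehicle.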
NPSR antagonist: antagonists of human neuropeptide S receptor cAMP signaling. Q6W5P4. CHO-NPSR cells, cAMP TR-FRET, antagonist mode. Potency, µM (titrated, usually from 38.3 µM), for inactives: at the top dose activity change, negative = inhibition, most hits filed as inhibitors. hit rate 1% among 220,000. AID 1461; further: on the % scale 0 is the no-effect control and ±100 the full control effect; nearly all actives have a fitted effect of over 50% in size
Target sequence (Q6W5P4 whole entry, looked up): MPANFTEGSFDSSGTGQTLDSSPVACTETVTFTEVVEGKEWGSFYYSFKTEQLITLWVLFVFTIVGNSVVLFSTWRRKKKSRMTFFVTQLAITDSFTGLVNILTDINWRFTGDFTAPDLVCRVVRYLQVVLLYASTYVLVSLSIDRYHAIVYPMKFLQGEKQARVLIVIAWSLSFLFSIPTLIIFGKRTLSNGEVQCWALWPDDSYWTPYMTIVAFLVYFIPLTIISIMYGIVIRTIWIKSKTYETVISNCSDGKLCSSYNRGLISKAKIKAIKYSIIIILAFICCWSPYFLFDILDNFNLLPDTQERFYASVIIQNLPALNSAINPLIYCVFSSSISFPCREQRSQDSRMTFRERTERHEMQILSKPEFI
HTT aggregate: mutant huntingtin aggregation inhibition; PC12 HttQ103-GFP aggregates, Acumen cytometry, 40 h; Potency, µM (highest dose often 46.1 µM), for the others: top-dose activity change, negative = inhibition, most hits filed as inhibitors; hit rate 1.1% among 220,000; further: on the % scale 0 is the no-effect control and ±100 the full control effect; nearly all actives have a fitted effect of over 60% in size
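Inducible Q103 Huntingtin exon 1–GFP PC12 line, 1500 cells/well in phenol red free DMEM with 5% equine and 5% calf serum. Tebufenozide 100 nM induced expression; compounds titrated; aggregates quantified by cytometry.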
* = called active by the depositor; u = inconclusive; x = no result given; [ ] = dose if it differs, or a comment. Unless noted, the call rests on the fitted dose curve; in most records, active means well fitted curve in the direction sought with a large enough effect; inconclusive means small, poorly fitted or top-dose-only effect, or another doubt; inactive means no such curve, though single readings can be large; an effect the other way counts as inactive or inconclusive. Potency means the concentration at half of the fitted maximal effect.

SMILES	Epigenetic reg	HTT cytoprotect	Lamin A splicing	NPSR antagonist	HTT aggregate
Cc1sc(-c2cc3c([nH]c2=O)CC(c2ccccc2)CC3=O)nc1-c1ccc(Cl)cc1 (configuration not stated)	18µM*	x	x	x	x
O=C(NCCCN1CCOCC1)c1cc(-c2cccs2)on1	14µM*	33%[10 µM]	u	-1%[46.1 µM]	3%
Cc1cc(N2CCCCC2)nc2ccc(NC(=O)/C=C/c3ccc(OC(C)C)cc3)cc12	-1%	x	x	x	x
CC(=O)NCCNC(=O)CCCn1c(=O)[nH]c2ccsc2c1=O	1%	x	x	x	x
CCOc1cccc2oc(-c3ccccc3Cl)cc(=O)c12	8%	-30%	x	x	x
Cc1cccc(NC(=S)N=Nc2c(O)[nH]c3ccccc23)c1	-6%	x	u	-33%	4µM*
CC#C[C@@]1(O)CC[C@@H]2[C@@H]3CCC4=CC(=O)CCC4=C3[C@@H](c3ccc(N(C)C)cc3)C[C@]21C	x	-20%[1.9 µM]	x	x	x
Cc1cccc(Nc2ncnc3ccccc23)c1	0%	-7%[10 µM]	-21%	5%[46.1 µM]	13µM*
O=C(O)c1ccc(N2C(=O)/C(=C\c3ccccc3)N=C2c2ccccc2)cc1	-3%	5%[10 µM]	6%[46 µM]	6.3µM*	-23%[9.22 µM]
COc1ccc(CCNC(=O)c2cnc3ccc(C)cn3c2=O)cc1	1%	x	x	x	x
CN(C)/C=N/c1[nH]ncc1C#N	0%	-9%[10 µM]	u	11%	14%
OC[C@@H]1CCC[C@H](n2cnc3c(=S)nc[nH]c32)O1	x	-5%[10 µM]	x	x	x
COc1ccc(N)c2c1C(=O)c1ccccc1C2=O	-3%	25%[10 µM]	-26%	13µM*	-13%
CCCC(=O)NC(c1ccc2c(c1)OCO2)c1cc(Cl)c2cccnc2c1O (configuration not stated)	u	-69%[10 µM]	u	-2%	2.8µM*
Nc1c(C(=O)Nc2ccc(Cl)c(C(F)(F)F)c2)sc2nc(-c3ccncc3)ccc12	14%	x	x	x	x
Cc1oc2c(c1C(=O)N1CCC(C)CC1)C(=O)c1ccccc1C2=O	3%	x	u	6%	7.1µM*
CCC(C)NC(=O)CSc1nc(-c2cccs2)cc(C(F)(F)F)n1 (configuration not stated)	3%	-13%[10 µM]	8%	u	13µM*
CC(C)N1C(=O)/C(=C/c2nc3ccccc3c(=O)n2-c2ccccc2)c2ccccc21	-4%	4%[10 µM]	-17%	10µM*	u
Cc1nn(C)c(C)c1/C=C/C(=O)O	-1%	11µM*	-9%[46 µM]	6%	13%
CCC(CO)Nc1ncc([N+](=O)[O-])cc1C#N (configuration not stated)	0%	-47%[10 µM]	-9%	4%[46.1 µM]	-1%
CO/N=C/c1ccc(N2CCN(C(=O)c3ccc(Cl)cc3Cl)CC2)c([N+](=O)[O-])c1	-1%	-69%	-21%	-27%[46.1 µM]	18µM*
Cc1ccc(NC(=O)C2=C(c3ccccc3)S(=O)(=O)CCS2(=O)=O)cc1	u	-133%	u	10µM*	5µM*
CCOC(=O)c1ccc(NC(=O)Cn2ncc(Cl)c(Cl)c2=O)cc1	u	x	-3%	10µM*	u
CCN(CC)C(=O)c1cc(Cl)ccc1NC(=O)c1ccco1	1%	5%[10 µM]	x	12%	-12%[9.22 µM]
Cc1ccc(-c2noc(-c3ccccc3NC(=O)C3CC(=O)N(c4cccc(C)c4)C3)n2)cc1 (configuration not stated)	16µM*	x	x	x	x
SMILES	Epigenetic reg	HTT cytoprotect	Lamin A splicing	NPSR antagonist	HTT aggregate
CN=CC1=C(O)c2ccccc2C1=O	3%	8%	-3%	0%[46.1 µM]	11%
Cc1cccc(NC2=NC3(CCCCC3)N=C(N)N2)c1C	1%	-2%	-11%	u	-1%
O=C(CSc1nnc(-c2c[nH]c3ccccc23)o1)N(Cc1ccccc1)c1ccc(F)cc1	-1%	23%[10 µM]	u	7.9µM*	15%
CCCS(=O)(=O)c1c(S(=O)(=O)CCC)c2cc(CC)ccn2c1C(=O)c1ccc(Cl)cc1	3%	x	x	x	x
C[C@@H]1CC2C3CCC4=CC(=O)C=C[C@]4(C)[C@@]3(F)[C@@H](O)C[C@]2(C)[C@@]1(O)C(=O)COC(=O)c1cccc(S(=O)(=O)O)c1 (some centres not stated)	x	-16%	x	x	2%
O=C(NC(NC(=S)Nc1ccc(Cl)cc1Cl)C(Cl)(Cl)Cl)c1cccc([N+](=O)[O-])c1 (configuration not stated)	-1%	-84%	u	10µM*	u
CCOC(=O)c1sc(NC(=O)c2cc(-c3ccccc3)nc3ccccc23)c(C#N)c1C	4%	-91%	0%	3%[46.1 µM]	7.1µM*
CCOC(=O)C1=C(SCC)c2cc3c(n2C1=O)CCCC3	2%	4%[10 µM]	u	13µM*	31%
O=S(=O)(c1ccc2c(c1)C(=NO)c1cc(S(=O)(=O)N3CCCCC3)ccc1-2)N1CCCCC1	7%	-135%[10 µM]	u	2µM*	u
Fc1ccc(-n2nc(-c3ccccc3)c3cnc4ccccc4c32)cc1Cl	0%	x	x	x	x
Cc1cc(C)cc(Nc2nnc(-n3nc(C)cc3C)c3ccccc23)c1	1%	x	x	x	x
O=C(NCCCCN1CCCC1)c1ccc(Cc2nc3ccccc3[nH]2)cc1	-4%	x	x	x	x
O=C(O)CN(CC(=O)O)Cc1cc2c(-c3ccccc3C(=O)O)c3cc(CN(CC(=O)O)CC(=O)O)c(=O)cc-3oc2cc1O	u	x	x	x	0.18µM*
c1ccc(C[n+]2cccc3c4ccccc4ccc32)cc1	-1%	-65%	9%	3%[46.1 µM]	28µM*
COc1ccc(C2=NN(C(=O)c3cccs3)C(O)(C(F)(F)F)C2)cc1 (configuration not stated)	-5%	-56%	u	-20%	-18%
Oc1ccccc1Nc1nc2ccccc2n2nnnc12	13µM*	x	x	x	x
O=C(NC(Nc1nc2ccc([N+](=O)[O-])cc2s1)(C(F)(F)F)C(F)(F)F)c1cccnc1	-1%	-13%[10 µM]	u	-32%	u
Cc1cc(Nc2cccc(F)c2)nc(-c2ccccc2O)n1	-1%	-21%	u	u	25µM*
COC(=O)[C@@]1(Cc2ccc(F)cc2)[C@H]2c3cc(C(=O)N(C)C)n(Cc4ccc(C)c(F)c4F)c3C[C@H]2CN1C(=O)c1ccccc1	1%	-31%	x	x	x
